Source: PubChem BioAssay (several laboratories)
tim10-1 inh = tim10-1 yeast growth inhibition; S. cerevisiae tim10-1 ts strain growth, BacTiter-Glo, 24 h; inhibition, % at 20 µM; hit rate 2.2% among 330,000;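 active means inhibition of at least 40%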;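 further: mutant grown at 25 °C; 0% = DMSO wells with yeast and 100% = wells holding no yeast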
PfHsp90 set2 = inhibits growth of yeast expressing Plasmodium falciparum Hsp90; S. cerevisiae expressing PfHsp90, BacTiter-Glo ATP, 48 h; yeast lacking PDR1 and PDR3 efflux regulators; inhibition, % at 9.4 µM; hit rate 0.32% among 310,000;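 active means every replicate shows inhibition above about 80%, whatever the replicate mean, limit read from the data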;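 further: 0% = DMSO neutral controls and 100% = 20 µM radicicol positive controls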
tim23-1 inh = inhibits growth of tim23-1 mutant yeast | S. cerevisiae tim23-1 growth, BacTiter-Glo luminescence, 24 h | inhibition, % at 20 µM | hit rate 1.3% among 330,000;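 active means growth inhibition of the mutant yeast at or above 50%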;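 further: temperature-sensitive mutant grown at 25 °C; plate controls were DMSO-treated mutant yeast for no effect and medium wells lacking yeast for full effect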
NALP1 inh = NALP1 inhibition | S. cerevisiae NALP1/ASC/caspase-1 growth, X-gal OD620, 72 h | inhibition, % at 10 µM | hit rate 0.61% among 280,000 | AID 2071; in the data active means inhibition mostly above about 24%, no sharp cut-off; inactive means mostly below about 32%
TIM10 inh = growth inhibitors of TIM10 yeast strain; inhibition, % at 10 µM; hit rate 1.4% among 330,000; S. cerevisiae TIM10 strain growth, BacTiter-Glo luminescence, 24 h;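 active means inhibition of 40% or more at the single tested concentration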;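 further: wild-type TIM10 isogenic control strain grown at permissive 25 °C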
NALP3 yeast inh = inhibitors of NALP3 inflammasome in yeast. AID 2825. Yeast reconstituted NLRP3/ASC/caspase-1, beta-gal luminescence, 24 h. hit rate 0.39% among 330,000. inhibition, % at 10 µM;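 active means inhibition of 50% or more; inactive means inhibition below 50%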;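 further: plate controls were induced DMSO wells for no effect and uninduced yeast grown without galactose for full effect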
Numbers without * were called inactive; · = no result given. A selection: hits, their analogues and other compounds. The true share with any hit is near 4.1%.

SMILES	tim10-1 inh	PfHsp90 set2	tim23-1 inh	NALP1 inh	TIM10 inh	NALP3 yeast inh
CC1(C)Cc2nc3sc4c(NCCO)ncnc4c3cc2CS1	2	-1	6	31*	6	6
CCN(CC)c1ccc(C(=C2C=CC(=[N+](CC)CC)C=C2)c2ccccc2)cc1	·	147*	·	·	·	·
Cc1cc(-c2nnc(SCC(=O)Nc3ccccc3C(F)(F)F)o2)c(C)n1-c1ccccc1	-1	3	1	44*	1	7
COc1ccc2nc(NC(=O)c3ccccc3[N+](=O)[O-])sc2c1	17	-25	39	30*	10	6
COc1cccc(N=Nc2ccc3cccnc3c2O)c1	13	104*	43	18	14	31
Cc1ccc(N/N=C(\C#N)C(N)=S)c(C)c1	·	101*	·	44	·	·
CSCCC(NS(=O)(=O)c1ccccc1F)C(=O)N1CCCCCCC1 (stereo not drawn)	25	-1	20	5	17	6
CC(=O)NS(=O)(=O)c1ccc(Nc2ccc([N+](=O)[O-])c3nonc23)cc1	8	5	10	·	16	23
Cc1c(NC(=O)c2ccc(F)cc2)c(=O)n(-c2ccccc2)n1C	-1	-17	-9	36*	-18	17
O=C(NCC(=O)N(c1ccccc1)C(C(=O)NC1CCCC1)c1cccnc1)c1cccs1 (stereo not drawn)	-12	-1	10	-6	-10	9
Cc1c(Cl)cccc1NC(=S)NNS(=O)(=O)c1ccc([N+](=O)[O-])cc1	-4	-11	4	6	14	14
CCOc1ccc(S(=O)(=O)Nc2cccc(N(C)S(C)(=O)=O)c2)cc1	-10	39	-8	42*	-1	10
CCOc1cc(C)c(C(C)C)cc1S(=O)(=O)n1cnc(C)c1	33	8	24	6	34	6
Cc1ccc(NC(=O)C2=NNC(=O)CC2)cc1F	0	-2	10	36*	-8	-1
O=S(=O)(Nc1nc2ccccc2nc1NCc1ccco1)c1ccccc1	12	-1	30	12	22	8
COC(=O)c1c(N2C(=O)CC(Sc3ccccc3C(=O)O)C2=O)sc(C)c1C (stereo not drawn)	32	21	28	22*	23	1
Cc1ccc(S(=O)(=O)N2CCN(C(=O)COC(=O)COc3ccccc3)CC2)cc1	9	22	6	29*	-19	-2
COc1ccc(NC(=O)Cc2nnc(SCC(=O)c3ccc(F)cc3)n2C)cc1	-6	-8	0	11	7	13
CCOC(=O)Cc1csc(NC(=O)c2ccc(C)cc2)n1	-23	2	-1	1	11	37
O=C(NC(=S)Nc1ccc(CN2CCOCC2)cc1)c1ccc(-c2ccc(Br)cc2)o1	-7	·	35	14	7	16
COc1ccc(NC(=O)c2cc(-c3cccnc3)nc3ccc(C)cc23)cc1OC	·	-1	·	34*	·	·
O=C(COC(=O)/C=C/c1cccc(Br)c1)NC1CCCCC1	5	13	4	·	-2	13
Cn1cc(CN2CCN(c3ccccc3)CC2)c2ccccc21	22	-20	10	26*	15	13
O=C(Nc1ccccc1N1CCN(C(=O)c2ccc(Cl)cc2)CC1)c1cc2ccccc2o1	27	-10	4	-7	19	0
COc1ccc2c(c1)NC(c1cc(Cl)cc(Cl)c1O)c1cccn1-2 (stereo not drawn)	1	-19	1	-7	16	14
SMILES	tim10-1 inh	PfHsp90 set2	tim23-1 inh	NALP1 inh	TIM10 inh	NALP3 yeast inh
CN(c1ccccc1C(=O)N1CCN(Cc2ccc3c(c2)OCO3)CC1)S(C)(=O)=O	-1	-2	3	36*	6	23
Cc1ccc(C(=O)N/N=C/c2ccc([N+](=O)[O-])s2)cc1	21	-8	28	10	25	16
CCOc1ccc(N=C2SC(C(=O)Nc3ccccc3C#N)C(N)=C2C(=O)Nc2ccc(Cl)cc2)cc1 (stereo not drawn)	11	-24	16	1	0	17
CCC1CCCCN1C(=O)CSc1nnc(-c2ccc(OC)cc2)o1 (stereo not drawn)	31	-3	26	44*	13	10
Cc1n[nH]c(C)c1NC(=O)CN1CCN(S(=O)(=O)c2ccc(C(F)(F)F)cc2)CC1	·	-7	·	·	·	·
O=C1c2cc(Cl)ccc2-c2c(O)cc(Cl)cc21	·	97*	·	·	·	·
CN(C(=O)COC(=O)C1CCN(S(=O)(=O)c2ccc3c(c2)OCCO3)CC1)C1CCCCC1	19	1	8	·	14	7
COc1ccc(NC(=O)c2ccc(CN3CCN(c4ccccc4)CC3)cc2)cc1	14	9	16	28	6	19
CC(C)(C)C(=O)NC(=S)NNC(=O)c1ccc(-c2ccccc2)cc1	8	104*	49	6	-31	44
CN(Cc1ccccc1Cl)C(=O)CCNC(=O)c1ccco1	29	-2	10	·	6	20
CCOC(=O)C1CCCCN1Cc1ccc(F)cc1 (stereo not drawn)	2	28	7	43*	-9	3
COCCCN1C(=O)C(=O)/C(=C(/O)c2ccc(OC)cc2)C12C(=O)N(C)c1ccccc12 (stereo not drawn)	5	12	10	39*	12	12
O=C1C=CC(=O)N1CCCCCCCCCCN1C(=O)C=CC1=O	·	107*	·	·	·	·
Oc1c(CN2CCCCC2)cc(Br)c2cccnc12	11	104*	21	58*	24	44
C=CS(=O)(=O)c1ccc(Oc2ccc(S(=O)(=O)C=C)cc2)cc1	35	-12	41	75*	22	39
CC(=O)NC12CC3CC(C1)CC(C(=O)Nc1nc4ccc(S(C)(=O)=O)cc4s1)(C3)C2	7	17	14	27	5	11
Cc1ccc(-n2c3c(c(=O)[nH]c2=S)C(C(F)(F)F)(C(F)(F)F)NC(=O)N3)cc1	1	7	2	41*	-4	8
CNc1nc(Cl)c(SC)c(NCc2cccc(OC)c2)n1	2	-9	30	16	4	34
CCOc1ccc(S(=O)(=O)Nc2ccc(C(=O)N/N=C(\C)c3ccc(-n4ccnc4)cc3)cc2)cc1	7	-9	6	35*	1	2
O=C(C[C@H]1C/C=C\C[C@@H](Cc2ccc(F)cc2)C(=O)OC[C@@H]2CCCN2C1=O)NCCO	16	-7	14	·	2	19
CCCCCC(=O)Nc1ncc2c(n1)CC(c1cccs1)CC2=O (stereo not drawn)	-5	·	3	38*	11	26
CCc1nnc(NC(=O)CSc2nnc(CNc3ccc(F)cc3)n2C2CCCCC2)s1	13	1	-9	32*	-7	12
COc1ccccc1C(=O)NNC(=S)NC(=O)c1ccco1	-9	104*	-62	7	-26	38
Cc1ccc(C)c(S(=O)(=O)N2CCN(c3ncccn3)CC2)c1	3	-24	28	34*	-7	43
